This passage reports growth results from PubChem BioAssay (NCI).

This is part of a sample that, as a whole, favours compounds with a hit. Of some 83,000 tested, about 20% had one in any assay.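 Single-concentration screen, 48 h exposure, 96-well plates. Endpoint: percent growth. Below 10 = active.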 Calls of active or inactive are those of the source.

The test system of the assay is HL-60(TB) leukemia. Put plainly: NCI-60 one-dose screen, 48 h (100 = growth as untreated, 0 = no growth, -100 = all killed). To be noted: 10 µM unless noted.
Turning to `COc1cccc(C(=O)NNc2nc(Cl)nc(Cl)n2)c1`, the growth is 96.2% (inactive).
The result for `COc1ccc2c(c1OC)C(=O)O[C@@H]2[C@H]1c2c(c(C#CC#Cc3ccc(F)c(F)c3)c3c(c2OC)OCO3)CCN1C` reads 76.9% (inactive); that for `COc1ccc(OC)c(Nc2nnc(-c3ccc(Cl)cc3)o2)c1`, 94.8% (inactive).
